High-throughput results deposited in PubChem by National Center for Advancing Translational Sciences (NCATS).
TCR act = activates T cell receptor signaling. Potency, µM (titrated, usually from 9.22 µM), for inactives: top-dose activation of IL-2 secretion, most hits filed as activators. 330,000 tested, under 10 active. primary human leukocytes, anti-CD3, IL-2 HTRF, 48 h; also: % of control where 0% means no effect
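Compounds are tested in HTS on primary human leukocytes co-incubated with a-CD3 beads for 48 hr. IL-2 output is measured by time-resolved FRET.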
VDR inh = vitamin D3 receptor (human) inhibition; VDR-SRC2-3 peptide fluorescence polarization, 2 h; Potency, µM, inactives show max response, negative = inhibition, hits mostly inhibitors; 400,000 tested, 0.93% active; AID 504847; also: potency is read from the fitted curve at half-maximal effect; % is scaled to controls: 0 for no effect and ±100 for the full control effect
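Fluorescence polarization assay measuring small-molecule disruption of VDR binding to the coregulator peptide SRC2-3. Compounds were pin-transferred (23 nl) into the reagent mix and incubated 2 h at room temperature before reading.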
PI5P4Ka inh = blocks human PI5P4K alpha kinase activity; P48426; PI5P4Kalpha enzyme, ADP-Glo luminescence, 60 min; hits give low values; max response, %; 330,000 tested, 1.2% active; AID 652105; active = max response of -50% or lower; inconclusive = between -30% and -50%; inactive = -30% or higher; also: value at the top dose of about 77 µM; % is scaled to controls: 0 for no effect and ±100 for the full control effect
Target sequence (P48426 whole entry, looked up): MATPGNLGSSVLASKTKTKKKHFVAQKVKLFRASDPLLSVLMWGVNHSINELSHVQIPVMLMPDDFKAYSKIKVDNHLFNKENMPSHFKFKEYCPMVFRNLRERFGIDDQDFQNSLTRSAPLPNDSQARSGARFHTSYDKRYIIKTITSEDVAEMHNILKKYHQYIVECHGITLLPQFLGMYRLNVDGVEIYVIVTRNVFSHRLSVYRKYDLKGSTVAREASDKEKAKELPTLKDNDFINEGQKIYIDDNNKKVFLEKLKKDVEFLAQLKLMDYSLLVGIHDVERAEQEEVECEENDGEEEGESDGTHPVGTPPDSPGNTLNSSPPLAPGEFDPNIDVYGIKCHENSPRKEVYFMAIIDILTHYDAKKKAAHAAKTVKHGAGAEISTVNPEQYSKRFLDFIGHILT
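Compounds were pin-transferred onto PI5P4Kalpha and substrate in HEPES pH 7.4 buffer with EGTA, CHAPS and 5% DMSO. ATP (5 microM final) started the reaction, which ran 60 minutes at room temperature before ADP-Glo detection.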
WRN helicase inh = inhibitors of human WRN helicase | Q14191 | WRN helicase unwinding, fluorescent forked duplex, kinetic | Potency, µM (highest dose often 114 µM), for the others: top-dose activity change, negative = inhibition, usual class: inhibitors | 360,000 tested, 0.46% active | AID 651768; also: potency is read from the fitted curve at half-maximal effect; % is scaled to controls: 0 for no effect and ±100 for the full control effect; nearly all actives have a fitted effect of over 55% in size
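Fluorescence dequenching readout, ex 525 nm/em 598 nm, kinetic mode: forked duplex DNA (100 nM final) with adjacent fluorophore and quencher unwound by WRN (20 nM final) with 2 mM ATP. Compound preincubation 15 min, room temperature.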
FEN1 inh = inhibitors of human flap endonuclease 1; Recombinant FEN1 flap cleavage, fluorescence, 15 min; AID 588795; Potency, µM (highest dose often 114 µM), inactives show at the top dose activity change, negative = inhibition, usual class: inhibitors; 390,000 tested, 0.35% active; P39748; also: potency is read from the fitted curve at half-maximal effect; % is scaled to controls: 0 for no effect and ±100 for the full control effect; nearly all actives have a fitted effect of over 65% in size
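In this screen, 50 nM flap DNA substrate was added to 10 nM FEN1 pretreated with compound for 15 min at room temperature; cleavage was followed with reads at 0 and 15 min, and Hill fitting gave concentration–response parameters.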
PLK1 PBD inh = inhibitors of human PLK1 polo-box domain binding | Plk1 PBD binding of FITC phosphopeptide, fluorescence polarization | Potency, µM, for inactives: max response, negative = inhibition, most hits filed as inhibitors | 360,000 tested, 2.8% active | AID 720504; also: potency is read from the fitted curve at half-maximal effect; series mostly up to about 57 µM; % is scaled to controls: 0 for no effect and ±100 for the full control effect; nearly all actives have a fitted effect of over 65% in size
ADP-Glo interf = interferes with ADP-Glo detection without enzyme present; shares compounds with PI5P4Ka inh; 1,100 tested, under 10 active; AID 743285; Potency, µM (top dose mostly 76.9 µM), for inactives: at the top dose activity change, negative = inhibition, actives largely listed as inhibitors; ADP-Glo detection counter-screen, luciferase luminescence, no enzyme
Numbers without * were called inactive; ? = inconclusive; · = not tested or not shown; [ ] = dose if it differs, or a comment. Only some compounds are listed: those with a hit (about 3.7% of all), similar ones and a draw of the others. Unless noted, calls follow the shape of the dose curve; as a rule, active = well fitted curve in the direction sought with a large enough effect; inconclusive = small, poorly fitted or top-dose-only effect, or another doubt; inactive = no such curve, though single readings can be large; an effect the other way counts as inactive or inconclusive.

SMILES	TCR act	VDR inh	PI5P4Ka inh	WRN helicase inh	FEN1 inh	PLK1 PBD inh	ADP-Glo interf
CC(Oc1ccccc1F)c1ccnc2nc(/N=C/N(C)C)nn12 (stereo unspecified)	-1%	-2%	-3	-1%	7%	?	·
O=C(N/N=C/c1ccc(-c2ccccc2C(=O)O)o1)c1cccs1	1%[46.1 µM]	-3%	?	?	?	?	·
CS(=O)(=O)c1ccc(C(=O)Nc2nc(-c3ccco3)c(-c3ccco3)s2)cc1	-22%	?	-84*	45µM*	56µM*	-27%	4%
CC(=O)Nc1cccc2cc(O)ccc12	3%	-11%	-63*	-21%	-16%	-22%	3%
CSc1ccc(CCNC(=O)c2cc(C)nc3c2c(C)nn3-c2ccccc2)cc1	·	-5%	·	·	-15%	·	·
CCc1ccc(NC(=O)Cn2nc(C(F)(F)F)c3c2CCC3)cc1	-1%	-9%	4	-3%	1%	0%	·
CN(C)c1ccc(/C=C2\C=Nc3ccccc32)cc1	·	·	·	·	-9%	·	·
COC(=O)c1[nH]cnc1C(=O)c1ccccc1	0%	-4%	-61*	-15%	21%	-1%	2%
Cc1oc2ccc(OCc3ccccc3Cl)cc2c1C(=O)O	-4%	-2%	-61*	1%	16%	-8%	-5%
COc1ccc(C(CC(=O)N2CCCCC2)c2c(OC)cc(OC)c3c(-c4ccccc4)cc(=O)oc23)cc1 (stereo unspecified)	-3%	3%	-81*	-9%[11.6 µM]	-20%	?	5%
CC[C@H](C)[C@H](NC(=O)CNC(=O)[C@H](CC(C)C)NC(=O)[C@H](CC(C)C)NC(=O)[C@H](CCC(N)=O)NC(=O)[C@H](CCC(N)=O)NC(=O)[C@H](CC(=O)O)NC(=O)[C@H](CCCCN)NC(=O)[C@H](CC(C)C)NC(=O)[C@H](Cc1ccc(O)cc1)NC(=O)[C@H](CCCNC(=N)N)NC(=O)[C@H](CCC(=O)O)NC(=O)[C@@H](NC(=O)[C@H](C)NC(=O)[C@H](CC(C)C)NC(=O)[C@@H](NC(=O)[C@@H](N)CCCNC(=N)N)[C@@H](C)CC)C(C)C)C(=O)N[C@@H](Cc1c[nH]c2ccccc12)C(=O)NCC(=O)N[C@@H](CS)C(=O)N[C@@H](CO)C(=O)O	·	-9%	·	·	·	·	·
COc1ccc(NC(C)=O)cc1NC(=O)CSc1nc2ncccc2[nH]1	-10%	-24%	-55*	?	-9%	3µM*	3%
CCCCc1c(Cc2ccccc2)ncn1CCc1ccccc1OC	·	·	-67*	-13%	·	-26%	2%
CC(=O)N1CCCc2cc(S(=O)(=O)N(C)CC(=O)Nc3ccc(C)cc3C)ccc21	·	1%	·	·	-8%	·	·
Cc1cccc2cc(CN(Cc3cccnc3)C(=S)NCCCN(C)C)c(=O)[nH]c12	4%	?	-53*	15%	-10%	9.5µM*	-3%
O=S1(=O)CC(N2CCSCC2)CN1Cc1cn(Cc2ccc(F)cc2)nn1 (stereo unspecified)	·	·	-28	-5%	·	-12%	2%
COc1ccc(S(=O)(=O)Nc2ccc3c(c2)CCC3)cc1	-1%	45µM*	-67*	?	-12%	3.8µM*	-4%
NC(Cc1ccccc1)C(O)c1ccco1 (stereo unspecified)	·	-24%	·	·	5%	·	·
CCOc1ccc(NC(=O)CN(C)C(=O)c2cc3c(s2)CCC3)cc1OCC	·	·	-80*	?	·	-26%	-5%
COc1ccc(C(=O)NC2CCN(CC(=O)Nc3cccc(OC)c3)CC2)cc1	3%	-4%	1	2%	13%	-12%	·
O=C(c1ccc(Br)cc1)N1CCN(Cc2ccccc2)CC1	·	1%	7	-1%	-4%	-4%	·
C/C(=N\O)C(=O)NCc1ccncc1	-1%	3%	1	17%	1%	-15%	·
COC(=O)Nc1ccc(S(=O)(=O)N2CCC(C(=O)N3CCC(C)CC3)CC2)cc1	2%	?	-80*	-19%	-3%	9.5µM*	0%
CCOC(=O)Nc1ccc2c(CNC(C)c3ccccc3OC)cc(=O)oc2c1 (stereo unspecified)	-5%	-8%	-90*	-9%	9%	-1%	-6%
CC(NC(=O)C1CCN(S(=O)(=O)c2ccccc2)CC1)c1ccccc1 (stereo unspecified)	-3%	136%	8	1%	-9%	-2%	·
